An excerpt weighted towards active compounds, which were near 4.1% of everything screened.
DAX1 inh-1: NR0B1 (DAX1) inhibition | P51843 | HEK293 Gal4-DAX1 luciferase reporter, luminescence | inhibition, % at 6.75 µM | actives 0.99% (n = 340,000) | AID 504766;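 active = inhibition above the mean over all tested compounds plus 3 SD, cut at about 4.2% in these data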;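 note: 0% = DAX1-transfected cells with DMSO and 100% = empty-vector control cells with DMSO; inhibition shows as a rise in luminescence from relieved DAX1 repression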
Target sequence (P51843 207-470 limits assumed): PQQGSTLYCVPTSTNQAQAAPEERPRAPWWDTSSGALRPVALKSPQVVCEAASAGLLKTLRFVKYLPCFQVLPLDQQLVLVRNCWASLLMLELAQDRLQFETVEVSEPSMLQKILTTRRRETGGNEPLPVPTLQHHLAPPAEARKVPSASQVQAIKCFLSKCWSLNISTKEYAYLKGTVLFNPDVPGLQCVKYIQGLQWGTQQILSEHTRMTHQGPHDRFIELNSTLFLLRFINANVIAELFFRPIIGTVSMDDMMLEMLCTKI
DAX1 inh-2: blocks DAX1 repression of SF-1 activated StAR promoter; actives 1.1% (n = 370,000); HEK293T StAR-luciferase reporter, SF-1/DAX-1 repression relief; inhibition, % at 6.8 µM;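 active = inhibition above the mean over all tested compounds plus 3 SD, cut at about 3.6% in these data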;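 note: 0% = DAX-1 cells with DMSO and 100% = cells lacking DAX-1 with DMSO; higher inhibition means more luminescence from relief of DAX-1 repression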
ssDAF-12 act: activators of S. stercoralis DAF-12 nuclear receptor. actives 1% (n = 370,000). HEK293 ssDAF-12/GRIP1 lit1-tk-luc reporter, luminescence; % of 3 µM dafachronic acid response. AID 652126. activation, % at 6.8 µM;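 active = activation above the mean over all tested compounds plus 3 SD, cut at about 0.9% in these data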;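 note: 0% = DMSO-only wells and 100% = 3 µM delta7-dafachronic acid wells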
hgDAF12 agonist: hgDAF-12 agonism, primary luciferase screen. HEK293 GAL4-hgDAF12 UAS-luciferase reporter, agonist luminescence; normalized to butyrate control. activation, % at 6.8 µM. actives 1.8% (n = 370,000);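 active = activation above a cutoff set at the mean of all screened compounds plus 3 SD, cut at about 10% in these data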;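 note: 0% = DMSO wells and 100% = sodium butyrate wells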
hcDAF-12 act: activators of H. contortus DAF-12 nuclear receptor | HEK293 hcDAF-12 lit1-tk-luc reporter, luminescence; 0% DMSO, 100% Δ7-dafachronic acid | activation, % at 6.8 µM | actives 1.4% (n = 370,000) | AID 652067;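 active = activation above the mean of all tested compounds plus 3 SD, cut at about 5.5% in these data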;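 note: 100% = response to 3 µM Δ7-dafachronic acid high control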
* marks the source's active call; other numbers are inactive results; · = not tested or not shown.

SMILES	DAX1 inh-1	DAX1 inh-2	ssDAF-12 act	hgDAF12 agonist	hcDAF-12 act
O=C1C2C3c4ccccc4C(c4ccccc43)[C@@H]2C(=O)N1c1nc(-c2ccccc2)cs1 (some centres not stated)	5.0*	0	-1	4	-2
N/C(=N\OC(=O)c1ccc(Br)cc1)c1ccccc1	1	3	0	12*	3
O=C1CCCC/C1=C\Nc1ccc(Cl)cn1	4.3*	0	-1	0	-1
Brc1ccc2nc(-c3ccco3)c(CC3CCCCC3)n2c1	·	1	1.3*	0	1
O=C(CSc1cccc[n+]1[O-])Nc1cc([N+](=O)[O-])ccc1Cl	0	0	-1	2	-1
c1ccc2sc(NC3=NCN(C4CCCCCC4)CN3)nc2c1	-1	0	1.5*	1	3
Cn1c(=O)n(C)c2cc(NC(=O)CSc3nc4ccccc4c(=O)[nH]3)ccc21	4.7*	0	-1	0	1
COc1ccc(CNC(=O)[C@H](Cc2ccccc2)NC(=O)C2CCN(C(=O)[C@H](C)N)CC2)cc1	5.0*	0	-1	3	2
N/C(=N\N=C\c1cccc([N+](=O)[O-])c1)c1nonc1N	·	1	-1	7	2
Cc1c(C(=O)Nc2cccc(S(=O)(=O)N3CCOCC3)c2)oc2ccc(Br)cc12	1	0	-1	3	-1
COCc1[nH]nc2c1C(c1ccc(F)cc1)N(Cc1ccccc1)C2=O (configuration not stated)	·	-1	-1	0	1
O=C(COc1ccccc1[N+](=O)[O-])Nc1ccc2c(c1)CCC2	2	4.5*	-1	10	2
Cc1occc1-c1nnc(SCC(=O)Nc2ccncc2)n1-c1ccccc1	·	0	-2	-3	-2
O=C(N/N=C\CCc1ccccc1)c1ccco1	2	2	0	13*	3
Oc1ccccc1-c1ccn[nH]1	0	0	-2	1	1
O=C(O)c1ccc(OCCCCCCOC2CCCCO2)cc1 (configuration not stated)	4.5*	0	-1	1	-1
COCCNC(=O)C[C@H]1CC[C@H]2[C@@H](COc3ccc(NS(=O)(=O)c4ccc(Cl)cc4)cc3C(=O)N2C)O1	·	-1	-1	-1	3
O=C(Nc1ccc(Cl)cc1)OC1CCC12CCC(c1ccccc1)CC2 (configuration not stated)	·	-2	-2	0	-2
O=C(O)CNc1nc(-c2ccccc2)nc2c1oc1ccccc12	2	-1	0	4	4
COC(=O)c1ccc2nc(C3CCCCC3)c(CC(C)(C)C)n2c1	·	-1	-1	-1	-1
Cc1cc(-c2ccc(F)cc2)nc2cc(C(N)=O)nn12	0	-1	-1	1	-3
CCN1CCN(c2ccc(S(=O)(=O)N3CCOCC3)cc2NC(=O)c2ccc(C(F)(F)F)cc2)CC1	5.9*	0	-1	2	-1
Cc1nc2oc3ccccc3c(=O)c2cc1C(=O)O	0	0	-1	0	0
CC(=O)N/C(=C\c1ccccc1)C(=O)OCC(=O)c1c(N)n(CC(C)C)c(=O)n(C)c1=O	4.4*	1	-1	-1	-1
NC(=O)CSc1nnc(Cn2cnc3ccccc32)o1	4.2*	0	-1	-2	-1
CNCC(O)Cn1c2c(c3ccccc31)CCCC2 (configuration not stated)	1	0	6.8*	0	-2
CN(C)C(=O)c1nc2ccccc2s1	2	1	0	5	6.5*
Cc1cccc(C)c1NC(=O)C(c1ccccc1)N1CCN(C)CC1 (configuration not stated)	·	4.4*	-1	0	2
COC(=O)C1CN(Cc2ccc(OC)cc2)CCS(=O)(=O)N1Cc1cn(Cc2ccccc2)nn1 (configuration not stated)	·	-1	-2	1	2
CC(NC(=O)Nc1ccccc1)C(c1cccs1)N1CCOCC1 (configuration not stated)	1	-1	-1	1	3

High-throughput results deposited in PubChem BioAssay by The Scripps Research Institute Molecular Screening Center.
